From PubChem BioAssay
Mdm2 MdmX PPI – inhibitors of human Mdm2/MdmX interaction; SaOS-2 split-luciferase Mdm2/MdmX complementation, luminescence; 330,000 compounds, 3% hits; O15151+Q00987; inhibition, % at 8 µM;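 active = inhibition of at least 50% at 8 µM in the primary screen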
SKKanGAS inh – SKKanGAS growth inhibition; S. pyogenes SKKanGAS, kanamycin growth, BacTiter-Glo, 6 h; inhibition, % at 7.5 µM; 300,000 compounds, 1.3% hits;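 active = mean replicate score, as percent of positive control median, at least 50; inconclusive = mean below 50 but one replicate at or above 50; inactive = mean and every replicate below 50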;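 also: strain carries kanamycin resistance gene driven by streptokinase promoter and grows in 40 µg/ml kanamycin; loss of luminescence reflects streptokinase promoter inhibition or plain growth inhibition; 0% = median of DMSO wells and 100% = positive control at its reference dose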
MPTP inh – inhibitors of mitochondrial permeability transition pore; isolated mouse mitochondria, Ca2+ swelling absorbance, 30 min; 360,000 compounds, 1.4% hits; inhibition, % at 10 µM;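 active = inhibition of 50% or more, scaled per plate between neutral and stimulator controls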;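 also: 0% = DMSO wells given calcium and 100% = 1 mM EGTA wells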
CSC inhib – blocks cancer stem cells; AID 2717; cancer stem cell-like cells viability, luminescence; 300,000 compounds, 1.1% hits; inhibition, % at 7.5 µM; in the data active = inhibition above about 75%; inconclusive = no clear call, values can overlap the other calls; tested in HMLE shEcad cells
GRIN3A LBD mod – modulators (binders) of human NR3A ligand-binding domain; NR3A LBD differential scanning fluorimetry, Tm shift; 0% = protein alone, 100% = glycine-bound protein; Tm shift relative to glycine control, % at 25 µM; 340,000 compounds, 2.5% hits;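 active = melting temperature shift of at least 10% of the positive control shift, at one fixed dose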
Beta cell apopt – beta cell apoptosis inhibition; INS-1E cytokine-induced death, ATP luminescence, 48 h; percent of positive-control rescue, neutral wells zero; 300,000 compounds, 0.8% hits; AID 435005; protection from apoptosis, % (concentration not given with the values);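 active = Every replicate reaches about 75%, or at least half do and their mean reaches it too, limit read from the data; inconclusive = At least half of replicates reach the limit but their mean does not; inactive = Under half of replicates reach the limit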;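 also: 0% = cytokine-treated negative control wells and 100% = positive control rescue; higher means more ATP so stronger rescue from cytokine killing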
Numbers without * were called inactive; ? = inconclusive; . = no result shown. Compounds with a hit are over-represented: about 6.9% of the library has one in this group of screens.

SMILES	Mdm2 MdmX PPI	SKKanGAS inh	MPTP inh	CSC inhib	GRIN3A LBD mod	Beta cell apopt
COC(=O)c1ccc(COc2ccccc2/C=C(\C#N)C(=O)Nc2ccc(C)cc2C)cc1	2	-4	1	22	4	10
Cc1cc(NC(=O)c2ccc(Cl)cc2)ccc1NC(=O)c1ccccc1Cl	18	5	1	-2	1	8
CC(C)(C)C(=O)Nc1cc2c3c(c1)CCC(=O)N3CCC2	-7	0	-2	6	0	-4
CC(=O)Nc1ccc(C2=CC(=O)C[C@H](c3ccc4c(c3)OCO4)C2)cc1	-4	.	-2	13	-16	91*
O=S(=O)(c1ccccc1)c1cnc(-c2ccccc2)nc1N1CCCC1	2	15	-1	6	-1	11
Cc1cc(C)nc(NC(=NCCc2c[nH]c3ccccc23)NC(=O)Nc2ccc(Cl)cc2)n1	39	20	3	97*	0	20
O=C(NCc1cccnc1)/C(=C\c1ccc(-c2ccc(Cl)c(Cl)c2)o1)S(=O)(=O)c1ccccc1	.	-8	1	113*	10	105*
CN(/N=C/c1ccc(Cl)cc1Cl)c1ncc(Cl)cc1C(F)(F)F	21	76*	-1	7	1	4
CCN1CCN(C2=C(NS(=O)(=O)c3ccccc3)C(=O)c3ccccc3C2=O)CC1	37	3	1	-14	2	82*
Cc1ccc(Oc2cc(C)nc(-c3ccccc3O)n2)cc1	8	28	-2	.	2	4
O=C(NCCOc1ccccc1)c1ncn[nH]1	8	0	1	16	10*	-2
CC1(C)CC2CC(C)(CN2C(=O)COC(=O)c2cccc([N+](=O)[O-])c2)C1 (centres undefined)	-6	.	-1	-20	11*	-11
O=C(CCCN1C(=O)/C(=C/c2ccccc2)SC1=S)NCCCn1ccnc1	22	0	1	90*	-1	121*
O=C(OC[C@@H]1CCCN2CCCC[C@H]12)c1cc2ccccc2oc1=O	11	1	0	6	-3	8
CC(=O)c1c(C)oc2ccc(N(C(C)=O)S(=O)(=O)c3ccc(Br)cc3)cc12	45	7	0	1	1	39
Cc1ccc(NC(=O)c2cc(N3C(=O)C=CC3=O)ccc2N2CCOCC2)cc1Cl	.	61*	46	74	6	-5
Cc1ccc(CNc2cnn(C34CC5CC(CC(C5)C3)C4)c(=O)c2Cl)cc1	30	1	14	78*	-2	5
O=C(Nc1nc(-c2ccccc2)c(C(=O)c2ccccc2)s1)c1ccc(S(=O)(=O)N2CCCC2)cc1	-4	5	17	27	14*	7
CC(C=NNc1ccc([N+](=O)[O-])cn1)=Cc1ccccc1	.	.	2	.	1	.
O=[N+]([O-])c1cc(/C=N\O)ccc1Oc1ccc(F)cc1	18	5	0	46	16*	-2
Cc1cnc(NC(=O)c2cc3c(C)nn(Cc4ccccc4Cl)c3s2)s1	41	54*	-1	35	-4	-2
CC(C)C(=O)c1cn(CC(=O)NCc2ccco2)c2ccccc12	-15	22	-2	-5	4	2
O=C1NC[C@@H](Cc2cccc3ccccc23)N(CCCCC2CCCCC2)C1=O	19	82*	-3	88*	-18	0
COc1ccccc1N1CCN(C(=O)c2oc3ccc(F)cc3c2C)CC1	34	-1	-2	41	-5	3
COc1ccc(S(=O)(=O)N(C)c2ccc(C(=O)NCc3ccccn3)cc2)cc1OC	6	0	1	3	1	.
SMILES	Mdm2 MdmX PPI	SKKanGAS inh	MPTP inh	CSC inhib	GRIN3A LBD mod	Beta cell apopt
CSCCC(NC(=O)c1ccc(C)o1)C(=O)O (centres undefined)	11	-1	-3	-12	15*	-1
Oc1ccc(C[C@H]2CNC(=S)N2CC2CCCN2C[C@H](Cc2ccc(O)cc2)N2C[C@H](Cc3ccccc3)N(CCc3ccccc3)C2=S)cc1 (some centres undefined)	.	.	2	.	12*	.
CCC(CC)C(=O)N(C)c1c(C)nc2c(OCc3ccc(OC(F)F)cc3)cccn12	.	.	1	.	.	.
NC(=O)C1CCN(C(=O)c2cc(Cl)c3c(c2)OCCO3)CC1	3	.	0	-5	-1	-5
O=C(CSc1nc2ccccc2s1)Nc1ccc(Cl)c(S(=O)(=O)N2CCOCC2)c1	20	3	19	-14	5	-11
S=c1[nH]nc(-c2cccs2)n1/N=C/c1cn(-c2ccccc2)nc1-c1ccccc1	7	75*	1	25	-5	.
COc1cc(Cl)ccc1OCc1cc(C(=O)N2C[C@H]3CC[C@H]2C3)no1	-71	-1	3	0	13*	0
O=C(N/N=C/c1ccco1)c1cc(-c2ccccc2)nc2ccccc12	1	0	0	12	-6	3
CCCOc1ccc(-c2c(C(=O)N/N=C/c3ccc(OC)cc3)nnn2-c2nonc2N)cc1	11	18	-2	11	10*	-4
COc1ccc(-c2oc3ccc(N4CCOCC4)cc3c2C#CCO)cc1	9	20	2	97*	-18	.
CC(CCC(C)C(C)(C)C)[C@@H]1CC[C@H]2C3C[C@H](OS(O)(=S)=S)[C@H]4C[C@H](OS(O)(=S)=S)[C@@H](OS(O)(=S)=S)C[C@]4(C)[C@H]3CC[C@]12C (some centres undefined) (tested in a mixture with another compound)	-18	.	-12	98*	-416	-1
O=C(COC(=O)C1CCC1)NCc1ccc(F)cc1	3	3	0	-2	0	-1
COCCN1CC(CNC(=O)c2cc(COc3ccc(C)c(C)c3)on2)CC1=O (centres undefined)	-6	5	-3	6	0	-4
Clc1ccc(-c2nc(N3CCCCC3)nc3ccccc23)cc1	25	90*	2	1	0	7
CCCN1CCN(C(=O)c2oc3c(Cl)cccc3c2C)CC1	4	-3	0	-10	-3	-6
C/C(=N\NC(=O)C(=O)N/N=C(\C)c1cccc(O)c1)c1cccc(O)c1	26	-4	-1	2	-1	-5
COc1ccc(OC)c(S(=O)(=O)Nc2ccc(C(C)=O)cc2)c1	14	3	0	.	11*	.
Cc1nc2ccc(C(=O)Nc3cccc([N+](=O)[O-])c3)cc2s1	-8	-13	-1	8	21*	6
COc1cc(C(=O)NCC(=O)NCCN2C(=O)S/C(=C\c3ccccc3Cl)C2=O)cc(OC)c1OC	-18	0	-1	-11	-1	7
Cc1cccc(NC(=O)CSc2nnc(NC(=O)C3CCC3)s2)c1	20	2	0	2	18*	0
CC(=O)NC12CC3CC(C1)CC(C(=O)Nc1nc4ccc(F)cc4s1)(C3)C2	-25	-5	1	17	-3	6
CCN(Cc1nc2ccccc2c(=O)[nH]1)C(=O)COc1ccccc1Cc1ccccc1	34	.	-3	.	11*	.
CC1C(=O)N(c2ccc(S(=O)(=O)N(C)C)cc2)C1(/C=C/c1ccccc1)C(=O)NC1CCCC1 (centres undefined)	33	13	5	8	28*	2
O=C(O)c1cccc(-n2sc3ccccc3c2=O)c1	-15	.	-2	19	23*	-16
CC1CC(C)CN(S(=O)(=O)c2ccc(C(=O)Nc3nnc(C4CC4)o3)cc2)C1 (centres undefined)	49	68*	-3	63	-3	27
